TROY signal inh: inhibitors of TROY-driven NF-kB signaling, primary screen, Q293 LMP1-TROYcd cells, NF-kB luciferase, uHTS; Q293 LMP1-TROYcd NF-kB luciferase reporter, 4 h; inhibition, % at 10 µM; 0.98% of 360,000 active;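 active = compounds whose plate-normalised and pattern-corrected inhibition of the luciferase reporter signal at the single screening dose is 50% or more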
LGR2 inh: inhibitors of bursicon-induced LGR2 CRE-luciferase signal, primary screen, cell-based, HEK293, CRE-luciferase reporter, bursicon stimulation; Drosophila bursicon receptor LGR2 (rickets); 0.35% of 380,000 active; bursicon-stimulated, 4 h; inhibition, % at 9.99 µM; AID 720647, 2013;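 active = drop in luminescence signal, shown as inhibition above about 50% in the replicate tests, limit read from the data, passing the limit was not always enough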;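 also: agonist challenge used bursicon conditioned medium at about half maximal strength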
HSP90 inh: HSP90 inhibitors, primary screen, cell lysate, luminescence; 0.91% of 290,000 active; AID 1789, 2009; Heat shock protein HSP 90 (rabbit reticulocyte lysate; luciferase refolding); Rabbit reticulocyte lysate, luciferase refolding luminescence, 3 h; inhibition, % at 5.6 µM;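 active = inhibition above the screen-wide mean plus 3 SD, computed separately per campaign, cut at about 16% in these data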;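 also: 0% = DMSO wells and 100% = 60 µM geldanamycin wells; inhibitors lower the luminescence because luciferase stays unfolded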
TWEAK Fn14 block: inhibitors of TWEAK-Fn14 signaling, primary screen, luciferase reporter cells, uHTS; TWEAK-stimulated Fn14 reporter cells, luciferase luminescence, 8 h; AID 1159606, 2016; 2% of 360,000 active; inhibition, % at 10 µM; in the data active = inhibition above about 50%
* marks the source's active call; other numbers are inactive results. A selection: hits, their analogues and other compounds. The true share with any hit is near 2.2%.

For Cc1ccc(Cl)cc1Nc1nc(-c2sc(NC(=O)c3ccco3)nc2C)cs1 the results were TROY signal inh 10, LGR2 inh 4, HSP90 inh 10 and TWEAK Fn14 block 18.
For COc1ccccc1C#Cc1ccc2c(c1)[C@@H]1[C@@H](CCN1C(=O)Cc1ccccc1)[C@H](CO)N2 the results were LGR2 inh 5.
For C[C@@H]1CN([C@@H](C)CO)C(=O)c2cc(NC(=O)CCCCCC(=O)Nc3ccccc3N)ccc2O[C@H]1CN(C)S(=O)(=O)c1ccccc1 the results were LGR2 inh 10.
For CC(=C/c1ccccc1)/C=N/NC(=O)c1ccccn1 the results were TROY signal inh -12, LGR2 inh inconclusive, HSP90 inh 17* and TWEAK Fn14 block 44.
CCOC(=O)c1ccc(-c2ccc(/C=N/NC(=O)CN(c3cccc(C)c3)S(C)(=O)=O)o2)cc1 was read as TROY signal inh -4, LGR2 inh -19, HSP90 inh 7 and TWEAK Fn14 block 7.
`Cn1c(=O)c2c(ncn2CCC(=O)N/N=C/c2cccnc2)n(C)c1=O` gave TROY signal inh 0, HSP90 inh 1 and TWEAK Fn14 block 84*.
CCOC(=O)CSc1nc2sc3c(c2c(=O)n1-c1ccccc1)CCN(C(C)C)C3 was read as TROY signal inh 11, LGR2 inh 10, HSP90 inh 3 and TWEAK Fn14 block 84*.
`Cc1noc(C)c1NC(=O)Nc1cccc2c1O[C@H](CN(C)C(=O)Nc1ccc(F)cc1)[C@@H](C)CN([C@@H](C)CO)C2=O` gave LGR2 inh -4.
Cc1nc2cc(NCc3cc([N+](=O)[O-])ccc3O)ccc2n1Cc1ccccc1 was read as TROY signal inh 80*, LGR2 inh 18, HSP90 inh 3 and TWEAK Fn14 block 53*.
Screening CC1CCN(C(=O)COC(=O)c2cccs2)CC1 returned TROY signal inh 3, LGR2 inh 12 and TWEAK Fn14 block 58*.
Screening Cc1c(NC(=O)C(c2ccccc2)c2ccccc2)cccc1C(=O)O returned TROY signal inh -41, LGR2 inh -6, HSP90 inh 1 and TWEAK Fn14 block 2.
For COc1cc(SC#N)ccc1N=Cc1c(C)[nH]n(-c2ccc(C)cc2C)c1=O the results were TROY signal inh 10, HSP90 inh 8 and TWEAK Fn14 block -2.
COc1ccc(C2=Nn3c(nnc3-c3ccccc3Cl)SC2)cc1OCC1CC1 was read as TROY signal inh 61*, LGR2 inh 15 and TWEAK Fn14 block 32.
Screening COc1ccc(CN(C)C[C@@H]2Oc3ccc(NC(=O)Nc4ccc(C(F)(F)F)cc4)cc3C(=O)N([C@@H](C)CO)C[C@H]2C)cc1 returned LGR2 inh 7.
`CCOC(=O)Nc1ccc2c(c1)C(=NNC(N)=S)c1ccccc1-2` gave TROY signal inh 48, LGR2 inh 83* and TWEAK Fn14 block 38.
For O=C(Nc1nc(-c2ccco2)cs1)c1ccccc1 the results were TROY signal inh 9, HSP90 inh -5 and TWEAK Fn14 block -1.
`CCOC(=O)c1cccc(N2C(=O)C3C(C2=O)C2C=CC3C23CC3)c1` (stereo not drawn) gave LGR2 inh -13, HSP90 inh 0 and TWEAK Fn14 block 89*.
Cc1ccc(C(=O)NCCn2ccc3ccccc32)cc1[N+](=O)[O-] was read as TROY signal inh -60, LGR2 inh -29, HSP90 inh 0 and TWEAK Fn14 block -3.
For O=C(C=Cc1ccccc1)CC(c1ccccc1)N1CCOCC1 (stereo not drawn) the results were TROY signal inh -7, LGR2 inh 1 and TWEAK Fn14 block 92*.
`CCc1nc(NCC2CCCN2CC)c2nnn(Cc3ccccc3F)c2n1` (stereo not drawn) gave TROY signal inh -20, HSP90 inh -2 and TWEAK Fn14 block 69*.
For C[C@H](CO)N1C[C@H](C)[C@H](CN(C)C(=O)Nc2ccc3c(c2)OCO3)Oc2c(NC(=O)NC3CCCCC3)cccc2C1=O the results were LGR2 inh 10.
For CN(C)C(=O)C[C@@H]1C=C[C@@H](NC(=O)Nc2cccc(F)c2)[C@@H](CO)O1 the results were LGR2 inh 9.
Screening O=C(O)c1ccccc1SCc1cn2cc(Cl)ccc2n1 returned TROY signal inh -8, LGR2 inh 10, HSP90 inh -2 and TWEAK Fn14 block 15.
For CNC(=O)C[C@H]1CC[C@@H]2[C@@H](COc3ccc(NC(=O)NCc4ccccc4)cc3C(=O)N2C)O1 the results were LGR2 inh -26.
`CCOc1ccc(NS(=O)(=O)c2cnc(Cl)c(Cl)c2)cc1` gave TROY signal inh 29, LGR2 inh 18, HSP90 inh 2 and TWEAK Fn14 block 53*.
`CC(=O)Nc1sc2c(c1C#N)CCCC2` gave TROY signal inh -41, HSP90 inh 2 and TWEAK Fn14 block -24.
For CCC(C)N=CC1=C(O)CC(c2ccccc2)CC1=O (stereo not drawn) the results were TROY signal inh -17, LGR2 inh -6, HSP90 inh 4 and TWEAK Fn14 block 4.
`COc1ccc(S(=O)(=O)N2CCN(C(=O)COc3ccc4c(C)cc(=O)oc4c3)CC2)cc1` gave HSP90 inh 0.
For CC(C)NC(=O)Nc1ccc2c(c1)C(=O)N([C@@H](C)CO)C[C@H](C)[C@H](CN(C)C(=O)NC1CCCCC1)O2 the results were LGR2 inh 34.
For CCC(c1nnnn1-c1ccc2c(c1)OCCO2)N1CCN(C/C=C/c2ccccc2)CC1 (stereo not drawn) the results were TROY signal inh 27, LGR2 inh -16 and TWEAK Fn14 block 58*.
C/C=C/c1ccc([C@H]2[C@H]3CN(C(=O)Nc4cccc(OC)c4)CC(=O)N3[C@H]2CO)cc1 was read as LGR2 inh 11.
Screening C[C@H](CO)N1C[C@H](C)[C@@H](CN(C)C(=O)Nc2cccc3ccccc23)Oc2ccc(NC(=O)CCN3CCOCC3)cc2CC1=O returned LGR2 inh 0.
CC1=NN(c2ccccc2)C(=O)/C1=C\c1ccc(Oc2ccc([N+](=O)[O-])cc2[N+](=O)[O-])cc1 was read as TROY signal inh 40, LGR2 inh 17, HSP90 inh 16* and TWEAK Fn14 block 5.
O=C(Nc1cccc(S(=O)(=O)Nc2ccccc2Cl)c1)c1ccc(Cl)nc1 was read as TROY signal inh 28, LGR2 inh 9, HSP90 inh 6 and TWEAK Fn14 block 63*.
Cc1cccc(NS(=O)(=O)c2ccc(-c3cnc(C4CC4)o3)cc2)c1C was read as TROY signal inh 58*, LGR2 inh -5, HSP90 inh 4 and TWEAK Fn14 block 31.
`C[C@@H]1CN([C@@H](C)CO)C(=O)c2cccc(NC(=O)Nc3ccc(F)cc3)c2O[C@@H]1CN(C)C(=O)NC1CCCCC1` gave LGR2 inh 2.
CN(CCOc1ccc(Cl)cc1)C(=O)c1cccc(S(=O)(=O)N2CCN(c3ccc(F)cc3)CC2)c1 was read as TROY signal inh 13 and TWEAK Fn14 block 64*.
For CC(=O)N1Cc2cc(C(=O)NCc3cccc(F)c3)nc(-c3cccc(C4=CCCC4)c3)c2[C@@H]1CCO the results were LGR2 inh 9.

Source: PubChem
